Values without a mark were called inactive. Inconclusive results are not listed. Entries that show only a call come without a potency. The source made the active and inactive calls. Unless noted, calls follow the shape of the dose curve; as a rule, active = well fitted curve in the direction sought with a large enough effect in the repeat runs; inconclusive = weak or mixed curves; inactive = no such curve, though single readings can be large; an effect the other way counts as inactive or inconclusive.
What was measured:
[1] = target: Progesterone receptor (Homo sapiens) (UniProt P06401); assay: qHTS assay to identify small molecule agonists of the progesterone receptor (PR) signaling pathway (AID 1346784; calls by dose curve; also: nearly all actives have a fitted effect of over 30% in size)
Chain of Progesterone receptor (Homo sapiens) (P06401 whole entry, looked up): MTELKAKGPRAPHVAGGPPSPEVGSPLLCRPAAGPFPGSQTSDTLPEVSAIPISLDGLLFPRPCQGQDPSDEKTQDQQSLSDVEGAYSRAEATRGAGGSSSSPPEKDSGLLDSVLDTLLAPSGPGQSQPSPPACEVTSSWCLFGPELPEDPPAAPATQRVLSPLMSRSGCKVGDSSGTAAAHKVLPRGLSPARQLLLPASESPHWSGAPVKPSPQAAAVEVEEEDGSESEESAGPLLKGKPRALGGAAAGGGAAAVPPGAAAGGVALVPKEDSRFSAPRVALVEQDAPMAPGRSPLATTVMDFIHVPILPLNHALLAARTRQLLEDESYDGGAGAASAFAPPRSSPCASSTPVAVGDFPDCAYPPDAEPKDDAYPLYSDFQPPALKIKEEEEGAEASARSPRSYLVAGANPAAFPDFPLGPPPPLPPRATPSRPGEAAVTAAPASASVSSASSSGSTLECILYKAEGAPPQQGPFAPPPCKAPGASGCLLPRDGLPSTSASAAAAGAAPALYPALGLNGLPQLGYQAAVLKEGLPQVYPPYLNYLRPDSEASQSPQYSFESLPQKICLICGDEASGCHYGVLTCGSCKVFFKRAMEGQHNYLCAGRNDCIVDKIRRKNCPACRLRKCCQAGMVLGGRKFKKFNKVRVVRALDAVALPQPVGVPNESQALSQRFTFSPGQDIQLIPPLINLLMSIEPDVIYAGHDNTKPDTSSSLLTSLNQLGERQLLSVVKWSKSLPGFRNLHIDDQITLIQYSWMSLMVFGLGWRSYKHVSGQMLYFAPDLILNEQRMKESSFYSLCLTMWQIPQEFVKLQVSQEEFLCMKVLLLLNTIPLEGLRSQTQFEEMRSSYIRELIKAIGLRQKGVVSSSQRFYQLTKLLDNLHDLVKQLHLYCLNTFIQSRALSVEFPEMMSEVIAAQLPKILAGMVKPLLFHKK
How it was run: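 Agonist qHTS: compounds pinned onto 3,000 PR-UAS-bla HEK 293T cells per well in charcoal-stripped serum medium, 16hr at 37C, then beta-lactamase activity measured by LiveBLAzer FRET fluorescence after 2 hours at room temperature.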

[2] = target: Progesterone receptor (Homo sapiens) (UniProt P06401); assay: qHTS assay to identify small molecule antagonists of the progesterone receptor (PR) signaling pathway (AID 1346795; active = well fitted inhibition curve with a large enough effect in the signal ratio in the repeat runs, not every such curve was filed as active; the % refers to the signal ratio; also: potency is read from the fitted curve at half-maximal effect)
How it was run: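 Antagonist mode with agonist R5020 at 1 nM final and 16 hr incubation at 37C. Reporter was beta-lactamase driven by UAS in HEK293T (PR-UAS-bla), 2% charcoal-stripped serum; signal from LiveBLAzer FRET substrate, 2 hr at room temperature.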

[3] = qHTS assay to identify small molecule antagonists of the progesterone receptor (PR) signaling pathway - cell viability counter screen (AID 1346798); also: series mostly up to about 92 µM; nearly all actives have a fitted effect of over 50% in size
How it was run: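 Cytotoxicity read as CellTiter-Glo luminescence (30 min, room temperature) in the same wells as the beta-lactamase readout. HEK293T PR-UAS-bla cells in charcoal-stripped 2% FBS received compound and R5020, then 16 h at 37C, 5% CO2.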

[4] = qHTS assay to identify small molecule agonists of the progesterone receptor (PR) signaling pathway - cell viability counter screen (AID 1346799; calls by dose curve; also: nearly all actives have a fitted effect of over 45% in size)
How it was run: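 Cytotoxicity measured by CellTiter-Glo luminescence (30 min, RT) in the same wells as the PR beta-lactamase agonist read. Those HEK293T cells had 16 h compound treatment at 37 C in 2% charcoal-stripped FBS medium.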

[5] = qHTS assay to identify small molecule antagonists of the TGF-beta/Smad signaling pathway - cell viability counter screen (AID 1346824); also: nearly all actives have a fitted effect of over 50% in size
How it was run: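 SBE-bla HEK 293T cells were plated overnight at 37 C, then given compounds in DMSO plus TGF-beta1 (added as 0.25 ng/mL solution) for 5 hr. After the bla read, CellTiter-Glo was added to the same wells and luminescence read after 30 min at room temperature.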

[6] = qHTS assay to identify small molecule agonists of the TGF-beta/Smad signaling pathway - cell viability counter screen (AID 1346829); also: top concentration of the series differs between compounds; nearly all actives have a fitted effect of over 45% in size
How it was run: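 Luminescence from CellTiter-Glo, read after a 30 min room-temperature incubation, gives cell viability of SBE-bla HEK 293T cells treated 5 hr with compounds at 37 C.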

[7] = qHTS assay to identify small molecule agonists of the TGF-beta/Smad signaling pathway (AID 1346859; active = well fitted activation curve with a large enough effect in the signal ratio in the repeat runs, not every such curve was filed as active; the % refers to the signal ratio; also: series mostly up to about 77 µM)
How it was run: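 Fluorescence (ex 405 nm; em 460 and 530 nm) was read 2 h after LiveBLAzer FRET substrate at RT. The preceding compound treatment of overnight-plated SBE-bla HEK293T cells lasted 5 h at 37 C.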

[8] = Human pregnane X receptor (PXR) small molecule agonists, qHTS cell viability counter screen (AID 1346977); also: nearly all actives have a fitted effect of over 50% in size; also: potency is read from the fitted curve at half-maximal effect
How it was run: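 Same-well viability read: CellTiter-Fluor added after 23 hr compound exposure, fluorescence measured 1 hr later. Cells were PXR-Luc HepG2 seeded at 2,000/well in 5% charcoal-stripped FBS medium, rested 5 hr before dosing at 37 C.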

[9] = Caspase-3/7 induction in HepG2 cells by small molecules, qHTS assay (AID 1346978); also: nearly all actives have a fitted effect of over 15% in size
How it was run: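 Wild-type HepG2 cells (2,000/well) were settled 5 h at 37 C, 5% CO2, then exposed to compounds in DMSO for 17 h. Caspase-3/7 activity was read by luminescence 30 min after adding Caspase-Glo 3/7 reagent at room temperature.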

[10] = Caspase-3/7 induction in CHO-K1 cells by small molecules, qHTS cell viability counter screen (AID 1346979); also: nearly all actives have a fitted effect of over 35% in size
How it was run: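 Cytotoxicity counter screen: CellTiter-Fluor added to compound-treated wild-type CHO-K1 cells at 16 h (37C, 5% CO2), fluorescence measured 1 h later; same wells as caspase-3/7 measurement.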

[11] = Caspase-3/7 induction in CHO-K1 cells by small molecules, qHTS assay (AID 1346980); also: nearly all actives have a fitted effect of over 15% in size
How it was run: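 Wild-type cells were seeded at 1,500 per well and settled 5 hr at 37 C, 5% CO2, then exposed to DMSO-dissolved compounds for 17 hr. Caspase-Glo 3/7 reagent was added, and luminescence was read after 30min at room temperature.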

[12] = Caspase-3/7 induction in HepG2 cells by small molecules, qHTS cell viability counter screen (AID 1346981); also: series mostly up to about 92 µM; nearly all actives have a fitted effect of over 30% in size
How it was run: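 The parent HepG2 line is plated at 2,000 cells per well and rested 5 hr before compound pinning from DMSO stocks. Following a 16-hr treatment at 37 C, a fluorogenic live-cell substrate (CellTiter-Fluor) reports viability after 1 hr.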

[13] = target: Nuclear receptor subfamily 1 group I member 2 (Homo sapiens) (UniProt O75469); assay: Human pregnane X receptor (PXR) small molecule agonists, qHTS assay (AID 1346982); also: nearly all actives have a fitted effect of over 35% in size; also: potency is read from the fitted curve at half-maximal effect
Chain of Nuclear receptor subfamily 1 group I member 2 (Homo sapiens) (O75469 whole entry, looked up): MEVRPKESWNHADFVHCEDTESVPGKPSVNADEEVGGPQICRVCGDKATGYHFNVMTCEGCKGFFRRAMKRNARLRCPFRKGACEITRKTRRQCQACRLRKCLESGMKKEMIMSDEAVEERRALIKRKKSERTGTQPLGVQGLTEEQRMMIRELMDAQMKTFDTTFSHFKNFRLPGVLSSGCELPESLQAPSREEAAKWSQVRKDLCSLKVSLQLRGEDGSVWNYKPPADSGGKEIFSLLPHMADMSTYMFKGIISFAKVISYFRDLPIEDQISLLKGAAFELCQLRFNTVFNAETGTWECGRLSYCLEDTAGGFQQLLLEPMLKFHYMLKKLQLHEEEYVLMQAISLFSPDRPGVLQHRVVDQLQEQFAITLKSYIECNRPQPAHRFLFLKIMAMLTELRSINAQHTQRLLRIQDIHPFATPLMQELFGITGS
How it was run: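 After plating in 5% charcoal-stripped FBS and a 5 hr rest, PXR-Luc HepG2 cells received compounds in DMSO. Following 24 hr at 37 C, ONE-Glo was added and light output read.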

[14] = target: Acetylcholinesterase (Homo sapiens) (UniProt P22303); assay: Acetylcholinesterase (AChE) small molecule antagonists: colormetric cell-based qHTS assay (AID 1347395; calls by dose curve; also: nearly all actives have a fitted effect of over 30% in size)
Chain of Acetylcholinesterase (Homo sapiens) (P22303 whole entry, looked up): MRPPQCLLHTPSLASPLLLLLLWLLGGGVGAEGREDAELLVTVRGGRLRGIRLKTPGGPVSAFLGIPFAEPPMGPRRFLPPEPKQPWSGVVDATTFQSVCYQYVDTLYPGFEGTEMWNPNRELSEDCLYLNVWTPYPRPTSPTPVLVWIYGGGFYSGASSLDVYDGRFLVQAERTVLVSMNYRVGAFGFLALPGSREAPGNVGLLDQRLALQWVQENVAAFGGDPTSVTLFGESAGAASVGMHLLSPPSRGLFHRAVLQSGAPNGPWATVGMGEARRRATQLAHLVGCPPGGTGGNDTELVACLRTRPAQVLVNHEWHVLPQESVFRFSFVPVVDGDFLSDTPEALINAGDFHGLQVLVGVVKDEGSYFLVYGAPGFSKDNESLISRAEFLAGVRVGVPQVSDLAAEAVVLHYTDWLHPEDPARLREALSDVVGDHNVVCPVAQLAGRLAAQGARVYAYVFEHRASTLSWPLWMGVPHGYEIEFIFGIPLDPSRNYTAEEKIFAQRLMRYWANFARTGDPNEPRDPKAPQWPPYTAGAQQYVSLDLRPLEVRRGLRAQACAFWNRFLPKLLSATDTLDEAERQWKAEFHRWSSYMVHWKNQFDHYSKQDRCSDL
How it was run: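 Colorimetric readout: DTNB quantifies thiocholine from acetylthiocholine hydrolysed by endogenous AChE of SH-SY5Y cells (2,000/well, plated overnight). Compound pretreatment 30 min, substrate incubation 90 min, both 37 C.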

[15] = target: Acetylcholinesterase (Homo sapiens) (UniProt P22303); assay: Acetylcholinesterase (AChE) small molecule antagonists: enzyme-based qHTS assay (AID 1347397; calls by dose curve; also: nearly all actives have a fitted effect of over 55% in size); conditions: Potency: AChE enzyme activity inhibition
How it was run: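 Tox21 library chemicals are tested in qHTS format against recombinant human AChE. The enzyme, dispensed at 50 mU/mL, sits with compound for 30 min at room temperature. A DTNB–acetylthiocholine cocktail follows, and colour is read after 10 min.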

[16] = target: Thyrotropin-releasing hormone receptor (Homo sapiens) (UniProt P34981); assay: qHTS assay to identify small molecule antagonists of the thyrotropin-releasing hormone receptor (TRHR) signaling pathway (AID 1346877; active = well fitted inhibition curve with a large enough effect in the repeat runs, not every such curve was filed as active; also: series mostly up to about 51 µM)
Chain of Thyrotropin-releasing hormone receptor (Homo sapiens) (P34981 whole entry, looked up): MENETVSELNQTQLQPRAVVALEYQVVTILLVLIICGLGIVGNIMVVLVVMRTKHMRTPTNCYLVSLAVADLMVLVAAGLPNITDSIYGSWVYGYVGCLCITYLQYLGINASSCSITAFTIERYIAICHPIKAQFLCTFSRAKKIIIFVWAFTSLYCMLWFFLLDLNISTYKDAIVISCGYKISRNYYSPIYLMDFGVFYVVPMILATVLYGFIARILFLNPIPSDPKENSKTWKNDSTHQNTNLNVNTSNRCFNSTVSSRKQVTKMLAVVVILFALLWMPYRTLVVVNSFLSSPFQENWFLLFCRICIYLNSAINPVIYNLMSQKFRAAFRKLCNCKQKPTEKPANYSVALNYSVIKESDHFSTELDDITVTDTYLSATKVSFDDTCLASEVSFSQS
How it was run: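 Human TRHR in HEK293 cells; inhibition of the intracellular calcium rise triggered by 1 nM TRH was followed by fluorescence over 3 min. Compounds were run at 15 concentrations, three replicates each.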

[17] = target: Thyrotropin-releasing hormone receptor (Homo sapiens) (UniProt P34981); assay: qHTS assay to identify small molecule agonists of the thyrotropin-releasing hormone receptor (TRHR) signaling pathway (AID 1346891; calls by dose curve; also: series mostly up to about 58 µM)
How it was run: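 Agonist-mode intracellular calcium readout: kinetic fluorescence over 3 min at 1 s intervals after compound addition to TRHR-HEK293 cells (18 h seeded, 2 h dye-loaded at 37 C). Fifteen concentrations, triplicates.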

[18] = target: Nuclear receptor subfamily 1 group I member 2 (Rattus norvegicus) (UniProt Q9R1A7); assay: Rat pregnane X receptor (rPXR) activation by small molecules, qHTS assay (AID 1346983); conditions: rPXR luciferase reporter cells, One-Glo luminescence, 24 h; max activation: active compounds read high; also: nearly all actives have a fitted effect of over 20% in size
Chain of Nuclear receptor subfamily 1 group I member 2 (Rattus norvegicus) (Q9R1A7 whole entry, looked up): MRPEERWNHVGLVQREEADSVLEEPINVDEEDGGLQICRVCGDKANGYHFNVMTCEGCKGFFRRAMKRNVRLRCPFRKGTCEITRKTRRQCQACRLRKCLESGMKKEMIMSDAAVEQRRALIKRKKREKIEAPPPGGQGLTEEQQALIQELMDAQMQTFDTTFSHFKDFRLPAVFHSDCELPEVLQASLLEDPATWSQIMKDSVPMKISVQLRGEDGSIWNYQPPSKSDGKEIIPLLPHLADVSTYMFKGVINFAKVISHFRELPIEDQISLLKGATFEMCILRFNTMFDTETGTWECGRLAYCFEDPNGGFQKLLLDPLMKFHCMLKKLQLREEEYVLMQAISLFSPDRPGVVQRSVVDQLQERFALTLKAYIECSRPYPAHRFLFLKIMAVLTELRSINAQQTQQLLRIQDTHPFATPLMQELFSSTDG
How it was run: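 Cell-based rPXR luciferase reporter assay, 2,000 cells per well, rested 5hr at 37 C before compound addition in DMSO, then 24 hr at 37 C. One-Glo reagent was added and luminescence read after 30 min at room temperature.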

Row | SMILES | Potency [1] | Potency [2] | Potency [3] | Potency [4] | Potency [5] | Potency [6] | outcome [7] | Potency [8] | Potency [9] | Potency [10] | Potency [11] | Potency [12] | Potency [13] | Potency [14] | Potency [15] | Potency [16] | Potency [17] | max activation [18]
1 | CCCN | inactive | inactive | inactive | inactive | inactive | inactive | inactive | inactive | inactive | inactive | inactive | inactive | inactive | inactive | inactive |  |  | 
2 | C#CC1(O)CCCCC1 | inactive | inactive | inactive |  | inactive | inactive | inactive | inactive | inactive | inactive | inactive | inactive | inactive | inactive | inactive | inactive | inactive | 
3 | Cc1nn(-c2cc(NS(C)(=O)=O)c(Cl)cc2Cl)c(=O)n1C(F)F | inactive | inactive | inactive |  | inactive | inactive | inactive | inactive | inactive | inactive | inactive | inactive | inactive | inactive | inactive | inactive | inactive | 
4 | C=Cc1cccc(CCl)c1 | inactive | inactive | inactive | inactive |  | inactive | inactive |  | inactive | inactive | inactive |  | inactive | inactive | inactive | inactive | inactive | 
5 | O=Cc1ccccc1 | inactive | inactive | inactive |  | inactive | inactive | inactive | inactive | inactive | inactive | inactive | inactive | inactive | inactive | inactive | inactive | inactive | 
6 | CNN | inactive | inactive | inactive | inactive | inactive | inactive | inactive | inactive | inactive | inactive | inactive | inactive |  | inactive | inactive |  |  | 
7 | Oc1ccc2[nH]cc(CCCCN3CC=C(c4ccccc4)CC3)c2c1 | inactive | inactive | inactive | inactive | inactive | inactive | inactive |  | inactive |  |  |  |  |  |  |  |  | 4.09%
8 | CC(=O)[O-].CC(=O)[O-].O.O.[Zn+2] | inactive | inactive | inactive | inactive | inactive | inactive | inactive | inactive | inactive |  | inactive | inactive |  |  |  |  |  | 
9 | CC1CN1 (centres undefined) | inactive | inactive | inactive | inactive |  | inactive | inactive | inactive | inactive | inactive | inactive | inactive | inactive | inactive | inactive |  |  | 
10 | Oc1cc(Cl)c(Cl)c(Cl)c1Cl | inactive | 21.2 µM (active) | inactive | inactive |  | inactive |  | 29.9 µM (active) | inactive |  | inactive |  | 33.6 µM (active) | inactive | inactive | inactive | inactive | 
11 | CN=C=O | inactive | inactive | inactive | inactive | inactive | inactive | inactive | inactive | inactive | inactive |  | inactive | inactive | inactive | inactive |  |  | 
12 | CC[N+]1(CC)CCC(OC(=O)C(O)(c2ccccc2)c2ccccc2)C1 (centres undefined) | inactive | inactive | inactive |  | inactive | inactive | inactive | inactive | inactive | inactive | inactive | inactive | inactive | inactive | inactive | inactive | inactive | 
13 | BrCCCBr | inactive | inactive | inactive | inactive |  | inactive | inactive | inactive | inactive | inactive | inactive | inactive | inactive | inactive | inactive | inactive | inactive | 

— PubChem BioAssay (Tox21)
